Measurements taken from PubChem BioAssay AID1159580 (chemical genetic matrix, 2015).
The campaign covered roughly 5,500 compounds. About 2,000 (36%) were called active. Not shown: some 18% with an inconclusive outcome. Cut-off read from the data, not from the text of the source: active = normalized growth mostly below about 0.91 (no sharp cut-off); inconclusive = no clear call, values can overlap the other calls; inactive = mostly above about 0.92. The list shows a part of the results.

Assay: chemical genetic growth profiling, strain panel (AID 1159580);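 note: tested at 20 µM; growth read once vehicle control cultures reached saturation at 30 °C; 1 = growth at the plate median or of vehicle wells; lower values mean less growth of the strain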
Settings: growth OD

Measured: normalized growth

NC(Cc1c[nH]c2ccccc12)C(=O)O (configuration not stated)
inactive: S. cerevisiae deletion strains, locus YJR075W, strain HOC1, hits give low values 1 | S. cerevisiae deletion strains, locus YKL009W, strain mrt4, hits give low values 1.01 | S. cerevisiae deletion strains, locus YKL068W, hits give low values 0.99 | S. cerevisiae deletion strains, locus YKL085W, strain MDH1 (second series), hits give low values 1.02 | S. cerevisiae deletion strains, locus YKL085W, strain MDH1, hits give low values 1.02 | S. cerevisiae deletion strains, locus YKL160W, strain elf1, hits give low values 1.02 | S. cerevisiae deletion strains, locus YKL190W, strain CNB1, hits give low values 0.989 | S. cerevisiae deletion strains, locus YKR001C, strain vps1, hits give low values 1 | S. cerevisiae deletion strains, locus YKR026C, strain gcn3, hits give low values 1.02 | S. cerevisiae deletion strains, locus YKR091W, strain srl3, hits give low values 1.02 | S. cerevisiae deletion strains, locus YLL001W, strain dnm1, hits give low values 1.02 | S. cerevisiae deletion strains, locus YLL026W, hits give low values 1.02 | S. cerevisiae deletion strains, locus YLL041C, strain sdh2, hits give low values 1.01 | S. cerevisiae deletion strains, locus YLR027C, strain aat2, hits give low values 1.01 | S. cerevisiae deletion strains, locus YLR039C, strain RIC1, hits give low values 0.991 | S. cerevisiae deletion strains, locus YLR058C, strain SHM2, hits give low values 0.975 | S. cerevisiae deletion strains, locus YLR102C, strain apc9, hits give low values 0.992 | S. cerevisiae deletion strains, locus YLR113W, strain HOG1, hits give low values 0.969 | S. cerevisiae deletion strains, locus YLR221C, strain rsa3, hits give low values 1.01 | S. cerevisiae deletion strains, locus YLR258W, strain gsy2, hits give low values 1.01 | S. cerevisiae deletion strains, locus YLR262C, strain YPT6 (second series), hits give low values 1.03 | S. cerevisiae deletion strains, locus YLR262C, strain YPT6, hits give low values 0.962 | S. cerevisiae deletion strains, locus YLR268W, strain sec22, hits give low values 1.02 | S. cerevisiae deletion strains, locus YLR320W, strain mms22, hits give low values 0.995 | S. cerevisiae deletion strains, locus YLR330W, strain CHS5, hits give low values 0.99 | S. cerevisiae deletion strains, locus YLR342W, strain FKS1 (second series), hits give low values 1.03 | S. cerevisiae deletion strains, locus YLR342W, strain FKS1, hits give low values 1.02 | S. cerevisiae deletion strains, locus YLR357W, strain rsc2, hits give low values 1.04 | S. cerevisiae deletion strains, locus YLR370C, strain arc18, hits give low values 1.02 | S. cerevisiae deletion strains, locus YLR371W, strain rom2, hits give low values 0.991 | S. cerevisiae deletion strains, locus YLR384C, strain iki3, hits give low values 1.02 | S. cerevisiae deletion strains, locus YLR418C, strain cdc73, hits give low values 1.04 | S. cerevisiae deletion strains, locus YML016C, strain PPZ1, hits give low values 0.989 | S. cerevisiae deletion strains, locus YML032C, strain rad52, hits give low values 0.992 | S. cerevisiae deletion strains, locus YML120C, strain ndi1, hits give low values 1.01 | S. cerevisiae deletion strains, locus YML124C, strain tub3, hits give low values 0.997 | S. cerevisiae deletion strains, locus YMR058W, strain fet3, hits give low values 1.02 | S. cerevisiae deletion strains, locus YMR078C, strain ctf18, hits give low values 0.979 | S. cerevisiae deletion strains, locus YMR125W, strain sto1, hits give low values 1.03 | S. cerevisiae deletion strains, locus YMR129W, hits give low values 1.02 | S. cerevisiae deletion strains, locus YMR205C, strain PFK2, hits give low values 1.03 | S. cerevisiae deletion strains, locus YMR223W, strain ubp8, hits give low values 1 | S. cerevisiae deletion strains, locus YMR231W, strain pep5, hits give low values 1.02 | S. cerevisiae deletion strains, locus YMR263W, strain SAP30, hits give low values 0.983 | S. cerevisiae deletion strains, locus YMR307W, strain GAS1, hits give low values 1.08 | S. cerevisiae deletion strains, locus YNL067W, strain RPL9B, hits give low values 0.992 | S. cerevisiae deletion strains, locus YNL071W, strain lat1, hits give low values 1.02 | S. cerevisiae deletion strains, locus YNL128W, strain TEP1, hits give low values 0.975 | S. cerevisiae deletion strains, locus YNL153C, strain GIM3, hits give low values 0.992 | S. cerevisiae deletion strains, locus YNL183C, strain NPR1, hits give low values 0.941 | S. cerevisiae deletion strains, locus YNL209W, strain ssb2, hits give low values 1.03 | S. cerevisiae deletion strains, locus YNL233W, strain BNI4, hits give low values 0.999 | S. cerevisiae deletion strains, locus YNL248C, strain rpa49, hits give low values 1.02 | S. cerevisiae deletion strains, locus YNL250W, strain rad50, hits give low values 0.975 | S. cerevisiae deletion strains, locus YNL271C, strain bni1, hits give low values 1.01 | S. cerevisiae deletion strains, locus YNL298W, strain CLA4, hits give low values 0.995 | S. cerevisiae deletion strains, locus YNL307C, strain MCK1, hits give low values 0.991 | S. cerevisiae deletion strains, locus YNL322C, strain KRE1 (second series), hits give low values 1.02 | S. cerevisiae deletion strains, locus YNL322C, strain KRE1, hits give low values 0.989 | S. cerevisiae deletion strains, locus YNR049C, strain mso1, hits give low values 1.02 | S. cerevisiae deletion strains, locus YNR052C, strain pop2, hits give low values 0.991 | S. cerevisiae deletion strains, locus YOL006C, strain TOP1, hits give low values 1.03 | S. cerevisiae deletion strains, locus YOL012C, strain htz1 2.02 | S. cerevisiae deletion strains, locus YOL147C, strain pex11, hits give low values 0.998 | S. cerevisiae deletion strains, locus YOR001W, strain rrp6, hits give low values 0.992 | S. cerevisiae deletion strains, locus YOR061W, strain CKA2, hits give low values 0.973 | S. cerevisiae deletion strains, locus YOR069W, strain VPS5, hits give low values 0.991 | S. cerevisiae deletion strains, locus YOR070C, strain gyp1, hits give low values 1.02 | S. cerevisiae deletion strains, locus YOR080W, strain dia2, hits give low values 1.02 | S. cerevisiae deletion strains, locus YOR083W, strain WHI5, hits give low values 1.01 | S. cerevisiae deletion strains, locus YOR106W, strain vam3, hits give low values 1 | S. cerevisiae deletion strains, locus YOR136W, strain idh2, hits give low values 0.992 | S. cerevisiae deletion strains, locus YOR144C, strain elg1, hits give low values 1 | S. cerevisiae deletion strains, locus YOR184W, strain ser1, hits give low values 1 | S. cerevisiae deletion strains, locus YOR231W, strain MKK1, hits give low values 0.946 | S. cerevisiae deletion strains, locus YOR265W, strain rbl2, hits give low values 1.01 | S. cerevisiae deletion strains, locus YOR270C, strain vph1, hits give low values 1.04 | S. cerevisiae deletion strains, locus YOR290C, strain snf2, hits give low values 1.01 | S. cerevisiae deletion strains, locus YOR316C, strain cot1, hits give low values 0.981 | S. cerevisiae deletion strains, locus YPL051W, strain arl3, hits give low values 1.01 | S. cerevisiae deletion strains, locus YPL055C, strain LGE1, hits give low values 0.981 | S. cerevisiae deletion strains, locus YPL078C, strain atp4, hits give low values 1.01 | S. cerevisiae deletion strains, locus YPL106C, strain sse1, hits give low values 1.02 | S. cerevisiae deletion strains, locus YPL240C, strain hsp82, hits give low values 1.02 | S. cerevisiae deletion strains, locus YPL241C, strain CIN2, hits give low values 0.995 | S. cerevisiae deletion strains, locus YPL256C, strain CLN2, hits give low values 0.963 | S. cerevisiae deletion strains, locus YPR119W, strain clb2, hits give low values 0.996 | S. cerevisiae deletion strains, locus YPR141C, strain kar3, hits give low values 0.985 | S. cerevisiae deletion strains, locus YPR163C, strain tif3, hits give low values 0.998 | S. cerevisiae deletion strains, locus YPR167C, strain met16, hits give low values 1 | S. cerevisiae deletion strains, strain wtn01, hits give low values 0.984 | S. cerevisiae strains, strain wild type, hits give low values 0.997
